Inconclusive results are not listed. The source made the active and inactive calls. Unless noted, calls come from the whole dose curve; as a rule, active = well fitted curve in the direction sought with a large enough effect; inconclusive = small, poorly fitted or top-dose-only effect, or another doubt; inactive = no such curve, though single readings can be large; an effect the other way counts as inactive or inconclusive.
What was measured:
[1] = P-glycoprotein substrates identified in KB-3-1 adenocarcinoma cell line, qHTS therapeutic library screen (AID 1346986); note: nearly all actives have a fitted effect of over 60% in size
Method in brief: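 Compounds were tested in dose-response against KB-3-1 and KB-8-5-11 cells at 37 degree C for 72 h, and viability was measured by luminescence. AC50 values came from curve fitting with class-based activity calls.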

[2] = P-glycoprotein substrates identified in KB-8-5-11 adenocarcinoma cell line, qHTS therapeutic library screen (AID 1346987); note: nearly all actives have a fitted effect of over 65% in size
Method in brief: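 KB-8-5-11: colchicine-selected sub-line of KB-3-1 over-expressing P-gp; assay medium lacked colchicine. 72 h drug exposure at 37 degree C, CellTiter-Glo.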

[3] = system: Zika virus NS2B-NS3 protease (linked construct); assay: Primary screen NINDS Rhodamine qHTS for Zika virus inhibitors (AID 1347160); note: nearly all actives have a fitted effect of over 55% in size
Method in brief: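 Percent inhibition, normalized to uninhibited and enzyme-free controls, is fitted to a 4-parameter Hill equation. Fluorescence change comes from a 15-min cleavage of 1.5 microM bis-peptide Rhodamine110 substrate by 25 nM linked NS2B-NS3 at room temperature.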

[4] = biological target: Peroxisome proliferator-activated receptor alpha (Homo sapiens) (UniProt Q07869); assay: qHTS assay for small molecule agonists of the peroxisome proliferator-activated receptor alpha (PPARalpha) signaling pathway (AID 651778); conditions: PathHunter PPARalpha complementation, chemiluminescence, 6 h; active compounds read high; note: % of control where 0% means no effect
Sequence of Peroxisome proliferator-activated receptor alpha (Homo sapiens) (Q07869 whole entry, looked up, the tested form may be a part): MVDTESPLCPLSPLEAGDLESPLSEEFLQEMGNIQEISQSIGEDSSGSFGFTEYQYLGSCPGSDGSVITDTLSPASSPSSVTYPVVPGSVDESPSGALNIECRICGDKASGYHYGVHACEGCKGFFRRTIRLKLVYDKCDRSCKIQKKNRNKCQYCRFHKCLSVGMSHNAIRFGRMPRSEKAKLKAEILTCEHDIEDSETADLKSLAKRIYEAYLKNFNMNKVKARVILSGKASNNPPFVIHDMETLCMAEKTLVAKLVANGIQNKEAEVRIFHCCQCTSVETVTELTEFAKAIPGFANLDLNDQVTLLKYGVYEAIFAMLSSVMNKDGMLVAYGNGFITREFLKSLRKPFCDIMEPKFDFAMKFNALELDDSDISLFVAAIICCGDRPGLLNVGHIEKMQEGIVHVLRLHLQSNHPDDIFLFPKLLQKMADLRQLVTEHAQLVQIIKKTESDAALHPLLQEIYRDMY
Method in brief: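 Enzyme-fragment complementation assay in which ligand-bound PPARalpha translocates and forms an active enzyme that generates chemiluminescence. Cells were plated overnight, exposed to compound for 6 hr at 37 C, and then given detection reagent for 60 min at room temperature.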

[5] = biological target: Nuclear receptor ROR-gamma (Homo sapiens) (UniProt P51449); assay: qHTS assay for small molecule antagonists of the retinoid-related orphan receptor gamma (ROR-gamma) signaling pathway (AID 651802); note: series mostly up to about 92 µM; % is set by controls: 0 for no effect and ±100 for the full control effect; nearly all actives have a fitted effect of over 60% in size
Sequence of Nuclear receptor ROR-gamma (Homo sapiens) (P51449 whole entry, looked up): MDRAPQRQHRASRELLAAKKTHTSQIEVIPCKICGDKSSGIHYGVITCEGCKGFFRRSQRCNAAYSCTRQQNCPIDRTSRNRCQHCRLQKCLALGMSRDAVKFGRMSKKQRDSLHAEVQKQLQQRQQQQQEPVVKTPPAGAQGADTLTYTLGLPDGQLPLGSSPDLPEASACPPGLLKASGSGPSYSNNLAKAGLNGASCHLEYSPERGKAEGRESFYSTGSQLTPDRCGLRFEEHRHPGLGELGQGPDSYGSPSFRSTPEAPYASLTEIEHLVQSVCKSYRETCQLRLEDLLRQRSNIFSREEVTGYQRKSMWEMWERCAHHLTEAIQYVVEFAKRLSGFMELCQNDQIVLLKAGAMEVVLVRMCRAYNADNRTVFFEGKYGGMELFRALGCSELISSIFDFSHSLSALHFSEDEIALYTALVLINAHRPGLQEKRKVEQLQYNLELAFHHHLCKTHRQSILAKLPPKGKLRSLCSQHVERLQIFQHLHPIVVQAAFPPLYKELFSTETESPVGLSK
Method in brief: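 CHO cells carrying TET-inducible ROR-gamma and an ROR response element–luciferase reporter were exposed to compound, then induced with doxycycline. After 16hr at 37C, luminescence was read; lower signal indicates antagonism.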

[6] = qHTS assay for small molecule agonists of the antioxidant response element (ARE) signaling pathway measured by Nrf2-dependant transcriptional activity (AID 720636; active = well fitted curve in the direction sought with a large enough effect in the repeat runs; an effect the other way counts as inactive or inconclusive;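 note: HepG2 cells with an ARE-driven luciferase reporter; % of control where 0% means no effect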)
Method in brief: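 ONE-Glo luminescence, read 30 min after reagent addition at room temperature, reflected ARE reporter activity in HepG2 cells that had been incubated with compound for 16 hr at 37 C in 1% dialyzed FBS.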

[7] = qHTS assay for small molecule antagonists of the retinoid-related orphan receptor gamma (ROR-gamma) signaling pathway - cell viability counter screen (AID 720652; active = well fitted curve in the direction sought with a large enough effect in the repeat runs; an effect the other way counts as inactive or inconclusive;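 note: series mostly up to about 92 µM; compound exposure lasted 16 hr before ATP read; % is set by controls: 0 for no effect and ±100 for the full control effect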)
Method in brief: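 Counter screen in CHO cells carrying TET-inducible ROR-gamma and an ROR response element-luciferase reporter; cells plated 5 hr, compound pinned, doxycycline added, then 16 hr at 37 C. Viability read as intracellular ATP by CellTiter-Glo luminescence.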

[8] = qHTS assay for small molecule agonists of the antioxidant response element (ARE) signaling pathway measured by Nrf2-dependant transcriptional activity - cell viability counter screen (AID 720653; active = well fitted curve in the direction sought with a large enough effect in the repeat runs; an effect the other way counts as inactive or inconclusive; note: % is set by controls: 0 for no effect and ±100 for the full control effect); conditions: ARE-bla HepG2 viability, CellTiter-Glo ATP luminescence, 16 h; active compounds read low
Method in brief: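 ARE-bla HepG2 cells treated with compounds for 16 h at 37C; this counter screen measures viability as intracellular ATP by CellTiter-Glo luminescence after 30 min at room temperature.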

[9] = qHTS assay for cell viability of HEK293 cells (AID 743288); conditions: ATP luminescence (CellTiter-Glo), 18 h, active compounds read low; note: % is set by controls: 0 for no effect and ±100 for the full control effect; nearly all actives have a fitted effect of over 50% in size
Method in brief: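 Environmental chemicals tested in qHTS format against parental HEK293 cells; 18 h treatment, 37 C; read-out ATP luminescence (CellTiter-Glo), 30 min RT development.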

[10] = qHTS assay for cell viability of the p53RE-bla HCT-116 cell line (AID 743292); note: % is set by controls: 0 for no effect and ±100 for the full control effect; nearly all actives have a fitted effect of over 55% in size
Method in brief: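 After plating at 4,000 cells per well and a 5 h rest at 37 C, HCT-116 cells carrying p53RE-bla received test chemicals in DMSO. Sixteen hours later at 37 C, CellTiter-Glo was added and luminescence recorded following 30 min at room temperature.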

[11] = system: Zika virus NS2B-NS3 protease (unlinked complex); assay: Primary screen GU Rhodamine qHTS for Zika virus inhibitors: Unlinked NS2B-NS3 protease assay (AID 1347159); note: % is set by controls: 0 for no effect and ±100 for the full control effect; nearly all actives have a fitted effect of over 60% in size
Method in brief: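 Compounds, tested up to 114 microM, were incubated for 15 minutes with 25 nM unlinked NS2B-NS3 protease at pH 8.0. Cleavage of 1.5 microM Rhodamine110 substrate was then followed by fluorescence for 15 minutes.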

C=C1C(=O)OC[C@H]2C(C(=O)O)=CC3CC(C)(C)C[C@@]132 (stereo not given in full)
inactive: Potency [1] | Potency [2] | Potency [3]

COC(=O)[C@]1(Cc2ccc(O)c(CC=C(C)C)c2)OC(=O)C(O)=C1c1ccc(O)cc1
inactive: Potency [1] | Potency [2] | Potency [3]

COc1ccc(CCC(=O)c2c(O)cc(O[C@@H]3O[C@H](CO)[C@@H](O)[C@H](O)[C@H]3O[C@@H]3O[C@@H](C)[C@H](O)[C@@H](O)[C@H]3O)cc2O)cc1O
inactive: max response [4] 0.724% | outcome [5] | outcome [6] | outcome [7] | max response [8] -0.966% | max response [9] -4.69% | outcome [10] | Potency [1] | Potency [2] | Potency [11] | Potency [3]

CCC(C)C(C(=O)O)N1Cc2c(OCC=C(C)C)c(C)c(OC)c(C(=O)O)c2C1=O (stereo not given)
inactive: Potency [1] | Potency [2] | Potency [3]

C[C@@H]1C[C@H]2OC(=O)[C@@]3(C)CCC[C@](C)(C23)[C@@]1(O)CCC1=CC(=O)OC1O (stereo not given in full)
inactive: Potency [1] | Potency [2] | Potency [3]

COc1ccnc2[nH]cc(C(=O)C(=O)N3CCN(C(=O)c4ccccc4)CC3C)c12 (stereo not given)
inactive: Potency [1] | Potency [11] | Potency [3]

C[C@@H]1CC[C@]2(C(=O)O)CC[C@]3(C)C(=CCC4[C@@]5(C)C[C@@H](O)[C@@H](O)C(C)(C)C5CC[C@]43C)C2[C@]1(C)O (stereo not given in full)
inactive: Potency [2]

Cn1nccc1-c1ccccc1Oc1ccc(S(=O)(=O)Nc2nccs2)cc1C#N
inactive: Potency [2]

C/C=C/C=C/C=C/C(=O)O[C@@H]1C=C(CO)[C@](O)(CO)[C@@]2(C)CCCC(C)(C)[C@H]12
inactive: Potency [1] | Potency [2] | Potency [3]

Cc1[nH]c2ccccc2c1CC(=O)N[C@@H](Cc1ccccc1)C(=O)N(C)c1ccccc1
inactive: Potency [1] | Potency [11] | Potency [3]

C/C(=C\CO)CC/C=C(\C)C(=O)O[C@@H]1O[C@H](CO)[C@@H](O)[C@H](O)[C@H]1O
inactive: Potency [1] | Potency [11] | Potency [3]

O=C(O)CC(CCc1ccccc1)OC1OC(CO)C(O)C(O)C1O (stereo not given)
inactive: Potency [1] | Potency [3]

CC(CCO)CCC1C2(C)CCCC(C)(C)C2CC[C@@]1(C)O (stereo not given in full)
inactive: Potency [2]

— PubChem BioAssay (NCATS)
